Measured values: PubChem BioAssay (Tox21)
Results filed as inconclusive are left out. The source made the active and inactive calls. The call rests on the fitted dose curve.

target: Vitamin D3 receptor (Homo sapiens) (UniProt P11473); assay: qHTS assay to identify small molecule agonists of the vitamin D receptor (VDR) signaling pathway (AID 743222); settings: HEK293T VDR-UAS-bla, beta-lactamase FRET ratio, 16 h; series mostly up to 63.5 µM
Excerpt: National Center for Advancing Translational Sciences [NCATS]
NIH Chemical Genomics Center [NCGC]
U.S. Environmental Protection Agency [EPA]
National Institutes of Environmental Health Sciences [NIEHS]
National Toxicology Program [NTP]
U.S. Food and Drug Administration [FDA]
The vitamin D receptor (VDR), a member of nuclear hormone receptor superfamily, plays a critical role in calcium homeostasis and bone metabolism. It is also involved in cell differentiation and growth, and thrombogenicity.
Tox21 Assay Protocol Summary:
VDR-bla cells were dispensed at 2,000 cells/6 uL/well into black wall/clear-bottom 1536-well plates using a Multidrop Combi (Thermo Fisher Scientific, Waltham, MA) dispenser. After the assay plates were incubated at a 37C and 5% CO2 for 4 h, 23 nL of compounds dissolved in DMSO, positive controls or DMSO only was transferred to the assay plate by a Pintool station (Kalypsys, San Diego, CA). The plates were incubated at 37C and 5% CO2 for 16 h. After 1 uL of LiveBLAzerTM B/G FRET substrate was added using a Bioraptr Flying Reagent Dispenser (FRD) workstation (Beckman Coulter, Indianapolis, IN, USA), the plates were incubated at room temperature for 2 h, and fluorescence intensity was measured by an Envision plate reader (PerkinElmer, Shelton, CT).

Vitamin D3 receptor (Homo sapiens), sequence (P11473 whole entry, looked up): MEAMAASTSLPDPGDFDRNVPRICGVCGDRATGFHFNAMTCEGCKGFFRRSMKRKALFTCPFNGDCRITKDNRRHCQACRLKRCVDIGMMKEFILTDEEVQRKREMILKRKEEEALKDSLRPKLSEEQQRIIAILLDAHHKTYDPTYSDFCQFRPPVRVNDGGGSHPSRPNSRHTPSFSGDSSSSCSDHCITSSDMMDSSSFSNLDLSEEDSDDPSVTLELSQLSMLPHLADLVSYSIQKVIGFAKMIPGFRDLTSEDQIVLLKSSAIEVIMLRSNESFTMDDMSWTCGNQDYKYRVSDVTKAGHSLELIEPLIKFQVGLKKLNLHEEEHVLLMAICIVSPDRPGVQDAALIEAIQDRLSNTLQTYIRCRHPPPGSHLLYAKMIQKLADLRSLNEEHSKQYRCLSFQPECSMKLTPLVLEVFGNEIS

| Structure (SMILES) | outcome |
| --- | --- |
| CCC/C=C/CO | inactive |
| CC(C)=CCC[C@](C)(O)[C@@H]1CC=C(C)CC1 | inactive |
| Nc1ccc2ccccc2c1S(=O)(=O)O | inactive |
| C[C@@H]1CN(c2c(F)c(F)c3c(=O)c(C(=O)O)cn(C4CC4)c3c2F)C[C@H](C)N1 | inactive |
| CCCCNC(=S)NCCCC | inactive |
| CN1CCN(c2c(F)cc3c(=O)c(C(=O)O)cn(CCF)c3c2F)CC1 | inactive |
| CC(C)CCCCCCc1ccc(OCCOCCO)cc1 | inactive |
| CCOC(=O)COc1ccc2c(c1)CC(NCC(O)c1cccc(Cl)c1)CC2 (stereo not given) | inactive |
| Cc1ccc([N+](=O)[O-])c(N)c1 | inactive |
| CCCC1CCC(=O)O1 (stereo not given) | inactive |
| C=CCc1cc(OC)c(O)c(C(=O)NCCO)c1 | inactive |
| CCN1CC(CCN2CCOCC2)C(c2ccccc2)(c2ccccc2)C1=O (stereo not given) | inactive |
| Cc1ncc(CO)c(CN)c1O | inactive |
| CCCNC(C)C(=O)Nc1c(C)csc1C(=O)OC (stereo not given) | inactive |
| NS(=O)(=O)c1cc(-c2nn[nH]n2)c(NCc2cccs2)cc1Cl | inactive |
| COc1cc(N)c(Cl)cc1C(=O)NC1CCN(Cc2ccccc2)CC1 | inactive |
| CC/C=C\CCOC(=O)CCCCC | inactive |
| CC1(C)S[C@@H]2[C@H](NC(=O)C(C(=O)O)c3ccccc3)C(=O)N2[C@H]1C(=O)O (stereo not given in full) | inactive |
| O=C1C=CC(=O)O1 | inactive |
| OCCN(CCO)c1ccccc1 | inactive |

| Structure (SMILES) | outcome |
| --- | --- |
| ICCc1ccccc1 | inactive |
| CCOC(=O)c1ccccc1O | inactive |
| FC(F)(F)c1ccccc1 | inactive |
| CC(C)O | inactive |
| CC(C)NCC(O)COc1ccc(CCOCC2CC2)cc1 (stereo not given) | inactive |
| CCN(CCCc1ccccc1)CCCc1ccccc1 | inactive |
| CN1CCN(C2=Nc3cc(F)ccc3Cc3ccccc32)CC1 | inactive |
| COc1cc(Cl)ccc1Cl | inactive |
| CCCCCCCCCC#N | inactive |
| CCCCc1ccc2nc(NC(=O)OC)[nH]c2c1 | inactive |
| COC(=O)C(C)O (stereo not given) | inactive |
| C[C@]12CCC(=O)C=C1CC[C@@H]1[C@@H]2CC[C@@]2(C)[C@H]1CC[C@]2(O)C(=O)CO | inactive |
| CC(=O)N(CC(O)CN(C(C)=O)c1c(I)c(C(=O)NCC(O)CO)c(I)c(C(=O)NCC(O)CO)c1I)c1c(I)c(C(=O)NCC(O)CO)c(I)c(C(=O)NCC(O)CO)c1I (stereo not given) | inactive |
| O=C(O)CN(CCN(CC(=O)O)CC(=O)O)CCN(CC(=O)O)CC(=O)O | inactive |
| CC(C)OC(C)C | inactive |
| FC(F)(F)C(F)(F)C(F)(F)C(F)(F)C(F)(F)C(F)(F)C(F)(F)C(F)(F)Br | inactive |
| O=C(CCCl)NCc1ccccc1 | inactive |
| Cc1nc(-c2ccccn2)ncc1C(=O)Nn1cc(C)c2cc(F)ccc21 | inactive |
| CC(=O)N[C@@H](CC(C)C)C(=O)O | inactive |
| CCN(CC)CC1CCCCN1CC(=O)N1c2ccccc2C(=O)Nc2cccnc21 (stereo not given) | inactive |
